Records with an inconclusive call do not appear. Active and inactive are the calls of the source. Calls come from the whole dose curve; as a rule, active = well fitted curve in the direction sought with a large enough effect; inconclusive = small, poorly fitted or top-dose-only effect, or another doubt; inactive = no such curve, though single readings can be large or run the other way. Numbered stars: 1 amine (or outer) side, 2 acyl side, 3 side chain; on linkers, the order of the positions; unused ones are H or OH. Bridge positions count the residues as written; N and C are the ends. Square brackets hold non-standard residues; d marks the D form. Peptide text beside a SMILES is read from it. I, II: the chains in the order shown. ξ: configuration not given here. Actinocin(9to1) = Cc1c2oc3c(C)ccc(C(=O)[*:1])c3nc-2c(C(=O)[*:2])c(N)c1=O; aThr = C[C@H](O)[C@H](N)C(=O)O; NMeV = CN[C@H](C(=O)O)C(C)C; ξNMeV = CNC(C(=O)O)C(C)C; ξV = CC(C)C(N)C(=O)O; Sar = CNCC(=O)O
system: Zika virus NS2B-NS3 protease (linked); assay: Optimization screen NINDS AMC qHTS for Zika virus inhibitors: Linked NS2B-NS3 protease assay; details: recombinant linked NS2B-NS3 protease, AMC fluorogenic substrate; series mostly up to 52.5 µM; activity change, negative = inhibition: at the top concentration
Text: Avindra Nath, Ph.D., National Institute of Neurological Disorders and Stroke (NINDS), Bethesda, MD
Radhakrishnan Padmanabhan, Ph.D., Georgetown University (GU), Washington D.C.
Zika Virus causes congenital defects, including microcephaly and is associated with Guillain-Barre syndrome, eningoencephalitis and myelitis in infected adult. […] Using a target-based approach, we hope to establish a screening paradigm to uncover novel, cell-active NS2B-NS3 protease (Zika Virus) specific inhibitors from NCATS' collection of small molecules using qHTS.
Four assay panel was created to identify potential Zika Virus inhibitors. Namely, (1) GU unlinked NS2B-NS3 AMC tagged protease qHTS, (2) GU unlinked NS2B-NS3 Rhodamine tagged protease qHTS, (3) NINDS linked NS2B-NS3 AMC tagged protease qHTS, (4) NINDS linked NS2B-NS3 Rhodamine tagged protease qHTS. Active compounds were re-acquired and re-screened to confirm inhibition. Inhibitors were further screened against various confirmatory and counterscreens in dose response format.
Early Translation Branch (ETB)
National Center for Advancing Translational Sciences (NCATS), Rockville, MD
National Institute of Health (NIH), Bethesda, Maryland
For the linked assay, Nath lab (NINDS) provided the purified linked NS2B-NS3 protease which is consists of hydrophilic domain of NS2B linked to the NS3 protease domain by a flexible (-GGGGSGGGG-) linker. Control compound aprotinin is obtained from Thermo Scientific (#78432; Waltham, Massachusetts). NS2B-NS3 AMC substrate (Bz-Nle-Lys-Arg-Arg-AMC; Nle-KRR-AMC) purchased from Bachem (#I-1995; Torrance, CA). Ac-VKTGKR-AMC purchased from Genscript or Bachem, Ac-FAAGKR-AMC purchased from Genscript, Ac-GLVKRR-AMC purchased from Genscript, Ac-LKKR-AMC purchased from Genscript.
NINDS AMC linked NS2B-NS3 protease qHTS protocol:
Briefly, 3 microL of Zika virus linked NS2B-NS3 protease (1 nM for linked final concentration), in assay buffer (10 mM Tris-HCl pH 8.0 with 0.01% Tween 20) was dispensed into a 1,536-well solid-bottom black plate (Greiner Bio One, Monroe, NC). Twenty-three nL of compounds (final concentration range 7.28 nM to 114 microM) or control Aprotinin (final concentration range 3.47 nM to 114 microM) were transferred via Wako Pin-tool (Wako Automation, Richmond, VA). Samples were incubated (room temperature, protected from light) for 15 minutes followed by a 1 microL AMC substrate addition of (final concentration of 10 microM; Km = 18.3 µM). Plates were then read immediately on a ViewLux High-throughput CCD imager (PerkinElmer, Waltham, MA) equipped with standard UV fluorescence optics (340(30) nm excitation, 450(20) nm emission) then incubated (room temperature, protected from light) for 15 minutes (~20% conversion). The change in fluorescence intensity over the 15-minute reaction period was normalized against no-inhibitor and no-enzyme controls and the resulting percent inhibition data were fitted to a 4-parameter Hill equation. Aprotinin was used as the intraplate control.

SMILES | activity change, negative = inhibition | Potency
O[C@@H](c1cc(C(F)(F)F)nc2c(C(F)(F)F)cccc12)[C@H]1CCCCN1 | 11.7% (inactive) | –
NC(=O)C(=O)O | 11.6% (inactive) | –
C[C@H]1O[C@@H](O[C@H]2[C@@H](O)C[C@H](O[C@H]3[C@@H](O)C[C@H](O[C@H]4CC[C@@]5(C)[C@H](CC[C@@H]6[C@@H]5C[C@@H](O)[C@]5(C)[C@@H](C7=CC(=O)OC7)CC[C@]65O)C4)O[C@@H]3C)O[C@@H]2C)C[C@H](O)[C@@H]1O | 6.73% [at 114 µM] (inactive) | –
CCCCC(CC)CN=C(N)NC(N)=NCCCCCCN=C(N)NC(N)=NCC(CC)CCCC (stereo not given) | – | 19.2 µM (active)
CO[C@H]1C[C@H](O[C@@H]2/C(C)=C/C[C@@H]3C[C@@H](C[C@]4(CC[C@H](C)[C@@H](C5CCCCC5)O4)O3)OC(=O)[C@@H]3C=C(C)/C(=N/O)[C@H]4OC/C(=C\C=C\[C@@H]2C)[C@]43O)O[C@@H](C)[C@@H]1O | -35.6% (inactive) | –
Cn1cnc([N+](=O)[O-])c1Sc1ncnc2nc[nH]c12 | – | inactive
Cc1c2oc3c(C)ccc(C(=O)N[C@@H]4C(=O)NC(C(C)C)C(=O)N5CCC[C@H]5C(=O)N(C)CC(=O)N(C)C(C(C)C)C(=O)O[C@@H]4C)c3nc-2c(C(=O)N[C@@H]2C(=O)NC(C(C)C)C(=O)N3CCC[C@H]3C(=O)N(C)CC(=O)N(C)C(C(C)C)C(=O)O[C@@H]2C)c(N)c1=O (stereo not given in full) (I: T[ξV]P[Sar][ξNMeV] / II: T[ξV]P[Sar][ξNMeV]; ester I:1-I:C, II:1-II:C; linker I:N-II:N via Actinocin(9to1)) | -2.5% (inactive) | –
CCC(CC)(NC(=O)C(C)C)C(=O)N[C@@H](CCCN=C(N)N)C(=O)NC1(C(=O)NC(c2ccc(F)cc2)c2ccc(F)cc2)CCCC1 | 14.4% (inactive) | –
Cc1c2oc3c(C)ccc(C(=O)N[C@@H]4C(=O)N[C@@H](C(C)C)C(=O)N5CCC[C@@H]5C(=O)N(C)CC(=O)N(C)[C@@H](C(C)C)C(=O)O[C@H]4C)c3nc-2c(C(=O)N[C@@H]2C(=O)N[C@@H](C(C)C)C(=O)N3CCC[C@@H]3C(=O)N(C)CC(=O)N(C)[C@@H](C(C)C)C(=O)O[C@H]2C)c(N)c1=O (I: [aThr]V[dP][Sar][NMeV] / II: [aThr]V[dP][Sar][NMeV]; ester I:1-I:C, II:1-II:C; linker I:N-II:N via Actinocin(9to1)) | -35.3% (inactive) | –
COc1c2occc2cc2ccc(=O)oc12 | – | inactive
CO[C@H]1C[C@@H](O[C@@H]2/C(C)=C/C[C@@H]3C[C@@H](C[C@]4(CC[C@H](C)[C@@H](C5CCCCC5)O4)O3)OC(=O)[C@@H]3C=C(C)/C(=N/O)[C@H]4OC/C(=C\C=C\[C@@H]2C)[C@]43O)O[C@@H](C)[C@H]1O | -44.5% (inactive) | –
CCCCOc1ccc(C2C(=O)N(C3CCCCC3)CC(=O)N2C2CCCCC2)cc1 (stereo not given) | -23.4% (inactive) | –
Nc1ccn([C@@H]2O[C@H](CO)[C@@H](O)C2(F)F)c(=O)n1 | 7.77% [at 114 µM] (inactive) | –
O=C1c2cccc3c2[C@@H](CCC3)CN1[C@@H]1CN2CCC1CC2 | -3.68% (inactive) | –
CC(C)(C)CC(C)(C)c1ccc(OCCOCC[N+](C)(C)Cc2ccccc2)cc1 | – | inactive
C[S+](CC[C@H](N)C(=O)O)C[C@H]1O[C@@H](n2cnc3c(N)ncnc32)[C@H](O)[C@H]1O (stereo not given in full) | -24.3% (inactive) | –
COc1c(C)c2c(c(O)c1C/C=C(\C)CCC(=O)O)C(=O)OC2 | -3.86% (inactive) | –
CC[C@@H](C)[C@H]1O[C@]2(CC[C@H]1C)C[C@@H]1C[C@@H](CC=C(C)[C@@H](O[C@H]3C[C@H](OC)[C@@H](O[C@H]4C[C@H](OC)[C@@H](O)[C@H](C)O4)[C@H](C)O3)[C@@H](C)C=CC=C3CO[C@@H]4[C@H](O)C(C)=C[C@@H](C(=O)O1)[C@]34O)O2 | 1.01% (inactive) | –
CC=CCC(C)C(O)C1C(=O)NC(CC)C(=O)N(C)CC(=O)N(C)C(CC(C)C)C(=O)NC(C(C)C)C(=O)N(C)C(CC(C)C)C(=O)NC(C)C(=O)NC(C)C(=O)N(C)C(CC(C)C)C(=O)N(C)C(CC(C)C)C(=O)N(C)C(C(C)C)C(=O)N1C (stereo not given) | 7.12% (inactive) | –
O=C(Nc1ccc([N+](=O)[O-])cc1Cl)c1cc(Cl)ccc1O | -11.4% (inactive) | –

SMILES | activity change, negative = inhibition | Potency
CC[C@H](C)[C@H]1O[C@]2(CC[C@@H]1C)C[C@@H]1C[C@@H](C/C=C(\C)[C@@H](O[C@H]3C[C@H](OC)[C@@H](O[C@H]4C[C@H](OC)[C@@H](O)[C@H](C)O4)[C@H](C)O3)[C@@H](C)/C=C/C=C3\CO[C@@H]4[C@H](O)C(C)=C[C@@H](C(=O)O1)[C@]34O)O2 | – | inactive
CC[C@@H]1O[C@]2(C=C[C@@H]1C)C[C@H]1C[C@H](CC=C(C)[C@@H](O[C@@H]3C[C@H](OC)[C@H](O[C@@H]4C[C@H](OC)[C@H](O)[C@H](C)O4)[C@H](C)O3)[C@@H](C)C=CC=C3CO[C@@H]4[C@@H](O)C(C)=C[C@@H](C(=O)O1)[C@]34O)O2 | -2.55% [at 24 µM] (inactive) | –
Nc1ncnc2c1ncn2[C@@H]1O[C@H](CSCC[C@H](N)C(=O)O)[C@@H](O)[C@H]1O | -22.3% (inactive) | –
CN1CCN(C(=O)CCN2C(=O)/C(=C\c3ccccc3F)SC2=S)CC1 | 9.29% [at 114 µM] (inactive) | –
CCOc1ccc(C2C(=O)N(C3CCCCC3)CC(=O)N2Cc2ccc(F)cc2)cc1OC (stereo not given) | 4.99% (inactive) | –
N[C@H](C(=O)O)c1ccc(O)cc1 | -13.9% (inactive) | –
CCOc1ccc(C2C(=O)N(C3CCCCCC3)CC(=O)N2CCc2ccc(Cl)cc2)cc1OC (stereo not given) | 2.88% (inactive) | –
CC(C)C[C@H](NC(=O)[C@H](Cc1ccccc1)NC(=O)c1cnccn1)B(O)O | 7.56% (inactive) | –
Nc1ncnc2c1ncn2[C@@H]1O[C@H](C[C@@H](N)CC[C@H](N)C(=O)O)[C@@H](O)[C@H]1O | -6.57% (inactive) | –
O=c1cc(-c2ccccc2)oc2cc(O)c(O)c(O)c12 | -18.3% (inactive) | –
CC(C)N=c1cc2n(-c3ccc(Cl)cc3)c3ccccc3nc-2cc1Nc1ccc(Cl)cc1 | -7.44% (inactive) | –
CC(C)C[C@@H](NC(=O)[C@H](Cc1ccccc1)NC(=O)c1cnccn1)B(O)O | -1.73% [at 114 µM] (inactive) | –
C[C@H]1O[C@@H](O[C@H]2CC[C@@]3(C)[C@H](CC[C@@H]4[C@@H]3C[C@@H](O)[C@]3(C)[C@@H](C5=CC(=O)OC5)CC[C@]43O)C2)C[C@H](O)[C@@H]1O[C@H]1C[C@H](O)[C@H](O[C@H]2C[C@H](O)[C@H](O[C@@H]3O[C@H](CO)[C@@H](O)[C@H](O)[C@H]3O)[C@@H](C)O2)[C@@H](C)O1 | -19.2% (inactive) | –
CCc1nc(N)nc(N)c1-c1ccc(Cl)cc1 | – | inactive
Cc1nc(Nc2ncc(C(=O)Nc3c(C)cccc3Cl)s2)cc(N2CCN(CCO)CC2)n1 | – | 355 µM (active)
O=C1c2c(O)ccc([N+](=O)[O-])c2C(=O)c2c([N+](=O)[O-])ccc(O)c21 | – | 44.1 µM (active)
S=c1nc[nH]c2nc[nH]c12 | – | inactive
CC(=O)Nc1ccc([C@H](C)C(=O)Nc2ncc(C(C)C)s2)cc1 | 7.38% (inactive) | –
Cc1ccccc1CNc1ncnc2c1ncn2C1OC(CO)C(O)C1O (stereo not given) | -8.32% (inactive) | –
OC(c1cc(C(F)(F)F)nc2c(C(F)(F)F)cccc12)C1CCCCN1 (stereo not given) | 9.63% (inactive) | –

Source: PubChem BioAssay AID1347150 (National Center for Advancing Translational Sciences (NCATS), 2019)
